Measured values published in ChEMBL document CHEMBL3433997, “St. Jude Leishmania screening dataset” (2016).

Tests used:
Type in all cases: functional
[1] = molecular target: Solute carrier family 2, facilitated glucose transporter member 1 (Homo sapiens) (UniProt P11166); assay: ST_JUDE_LEISH: Cytotoxicity at 2uM final concentration against transgenic Leishmania Mexicana promastigotes LmGLUT1 that are glucose transport deficient and complemented with the human glucose transporter GLUT1. Activity is measured by DNA content using SYBR green in vitro
[2] = molecular target: Hexose transporter 1 (Plasmodium falciparum) (UniProt O97467); assay: ST_JUDE_LEISH: Cytotoxicity at 2uM final concentration against transgenic Leishmania Mexicana promastigotes LmPfHT that are glucose transport deficient and complemented with the Plasmodium falciparum hexose transporter. Activity is measured by DNA content using SYBR green in vitro
[3] = molecular target: Glucose transporter (Leishmania mexicana) (UniProt O61059); assay: ST_JUDE_LEISH: Cytotoxicity at 2uM final concentration against transgenic Leishmania Mexicana promastigotes LmGT2 that are glucose transport deficient and complemented with the L. Mexicana glucose transporter 2. Activity is measured by DNA content using SYBR green in vitro

Chain of Solute carrier family 2, facilitated glucose transporter member 1 (Homo sapiens) (P11166 whole entry): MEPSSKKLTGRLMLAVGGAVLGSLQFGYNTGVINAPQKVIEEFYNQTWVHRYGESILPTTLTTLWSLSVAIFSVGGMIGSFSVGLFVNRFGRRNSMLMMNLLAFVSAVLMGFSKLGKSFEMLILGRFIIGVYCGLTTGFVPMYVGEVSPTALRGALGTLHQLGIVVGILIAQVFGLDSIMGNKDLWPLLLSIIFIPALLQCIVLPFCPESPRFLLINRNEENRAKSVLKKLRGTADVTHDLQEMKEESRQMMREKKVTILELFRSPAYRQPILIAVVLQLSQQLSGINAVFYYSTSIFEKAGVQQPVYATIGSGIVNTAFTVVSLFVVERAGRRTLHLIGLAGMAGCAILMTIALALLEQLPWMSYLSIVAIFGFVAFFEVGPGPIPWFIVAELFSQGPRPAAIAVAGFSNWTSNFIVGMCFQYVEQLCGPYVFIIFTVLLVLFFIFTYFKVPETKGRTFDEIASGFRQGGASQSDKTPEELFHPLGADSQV

Compound | inhibition [1] [%] | inhibition [2] [%] | inhibition [3] [%]
CNC(=O)c1ccccc1Nc1nc(Nc2cccnc2)ncc1C | -2.88 | -0.32 | -0.69
COc1cc2ncnc(Nc3ccc(OCc4ccccc4Br)c(Cl)c3)c2cc1OC | -3.06 | 1.28 | 6.38
COCCNCc1ccc(-c2ccc3c(Nc4ccc(F)cc4Cl)ccnc3c2)o1 | 4.1 | 4.05 | 5.59
Cc1cccc2nc(-c3ccc(-c4cccc(CN5CC(C)OC(C)C5)c4)s3)[nH]c12 (centres undefined) | 7.69 | 6.31 | 4.91
COc1ccc(CNC(=O)c2cnc3c(O)cccc3c2Nc2cccc(NC(=O)c3ccc(-c4ccccc4)cc3)c2)cc1 | 76.8 | 79.7 | 64.3
Oc1ccc2nc(NCCCc3ccccc3)nc(NCCCc3ccccc3)c2c1 | 28.4 | 20.7 | 11.1
NCCCCNc1cc(-c2ccnc(Nc3cccc(Cl)c3)n2)ccn1 | 60.5 | 71.8 | 76.5
CCCCN(CCCC)CCCCCCNc1c2ccccc2nc2ccccc12 | 28 | 22.7 | 18.2
O=C(N[C@@H](Cc1ccccc1)[C@H](O)CNCCC(F)(F)F)c1cccc(OCC2CC2)c1 | -0.59 | -0.22 | 0.56
CCN(CC(C)O)C(=O)c1ccc(-c2ccc(-c3nc4cccc(C)c4[nH]3)cc2)cc1 (centres undefined) | 6.07 | -2.57 | 0.55
CCN(CC)CCN(Cc1ccc(-c2ccc(C(F)(F)F)cc2)cc1)C(=O)Cn1cc(CCCc2cccc(F)c2F)c(=O)c2ccccc21 | 4.03 | 3.93 | 4.35
O=C(NCc1cccc(C(F)(F)F)c1)C1CCCN(C(=O)c2ccc(O)c(-c3ccc(Cl)c(Cl)c3)c2)C1 (centres undefined) | 3.46 | 2.95 | 3.95
CN(C)c1ccc(CN2CCCCC(NC(=O)c3cc(-c4ccccc4F)cs3)C2)cc1 (centres undefined) | -0.57 | -0.62 | -7.76
NS(=O)(=O)c1cccc(N/C=C2\C(=O)Nc3ccc(S(=O)(=O)Cc4c(Cl)cccc4Cl)cc32)c1 | 4.04 | 0.57 | 3.06
Cc1ccc(CNC(=O)[C@H](CC(C)C)Nc2cc(C)nc(Nc3ccccc3)n2)cc1 | 3.16 | 4.07 | -0.24
CCCN1CCN(c2ccccc2NS(=O)(=O)c2ccc(C(=O)Nc3ccc(Cl)cc3)cc2)CC1 | 2.67 | 3.32 | -1.54
Cc1ccc2c(=NN=CC=Cc3ccccc3)cc(C)[nH]c2c1 | 1.49 | 5.52 | 2.88

Compound | inhibition [1] [%] | inhibition [2] [%] | inhibition [3] [%]
CC(C)(C)COC(=O)c1ccc(NC(=O)N[C@@H](Cc2ccc(O)cc2)C(=O)NC2CCN(Cc3ccc(O)cc3)C2)cc1 (some centres undefined) | -2.22 | -2.38 | -0.79
Cc1cc(Nc2cc(Cl)cc(Cl)c2)nc(N)n1 | 9.89 | 10.2 | 6.94
NCc1ccc(CNCc2ccc(-c3ccc(-c4nc5cc(C(F)(F)F)ccc5[nH]4)s3)cc2)cc1 | 0.59 | 1.45 | 0.6
CC(C)C1=CC(=NOS(=O)(=O)c2ccccc2)C=C(C(C)C)C1=O | 0.62 | 4.11 | -0.38
O=C(Nc1ccc(OC2CCN(Cc3ccc(F)cc3)C2)c(Cl)c1)c1ccoc1 (centres undefined) | 0.67 | 1.54 | 0.61
CN1CCN(CCCCCNc2c3ccccc3nc3ccccc23)CC1 | 28 | 21.1 | 17.9
COc1ccc2nccc(C(=O)NC3CCC(CCN4CCc5cc(C#N)ccc5C4)CC3)c2c1 (centres undefined) | 7.23 | 5.23 | 6.71
Cc1ccc(C(NC(=O)Cc2ccccc2)c2ccc3cccnc3c2O)cc1 (centres undefined) | 8.52 | 22.8 | 0.77
Fc1ccc2[nH]c(-c3ccc(-c4cccc(CN5CCN(CCN6CCOCC6)CC5)c4)cc3)nc2c1 | 4.48 | 3.16 | 1.99
Fc1ccc2[nH]c(-c3ccc(-c4ccc(CN5CCN(c6cnccn6)CC5)cc4)s3)nc2c1 | 2.41 | 1.2 | 0.86
CC1(C)N=C(N)N=C(N)N1OCC1COc2ccccc2O1 (centres undefined) | 1.54 | 0.64 | 0.96
Cc1cc(C)n(-c2nc(Nc3cccc(C(F)(F)F)c3)nc(-n3nc(C)cc3C)n2)n1 | -2.75 | -3.09 | -1.11
COc1ccc(CNC(=O)Nc2cccc(-c3csc(NC(=N)N)n3)c2)cc1 | -2.22 | -0.98 | 1.03
CCCCCCOc1ccc(N2C(N)=NC(N)=NC2(C)C)cc1 | 1.45 | 1.46 | 0.46
OCC1CCN(Cc2cccc(-c3ccc(-c4nc5cc(F)ccc5[nH]4)cc3)c2)CC1 | 0 | -0.04 | 0.27
Cc1cccc2nc(-c3cccc(-c4ccc(CNCc5cccc(N)c5)cc4)c3)[nH]c12 | -2.78 | -1.49 | -2.56
